# Data as given in PubChem BioAssay.
# Test: small molecules captured by biotinylated probe aFGF2 – biochemical, small-molecule microarray, fluorescence 635/667, stem cell growth factor project, primary screen (AID 1067);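 note: measures binding of biotinylated aFGF2 protein to printed compounds on slides; z-score merges feature fluorescence and signal-to-noise across triplicate slides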
# Conditions: higher = more signal
row,SMILES,composite z-score
1,[N-]=[N+]=Nc1ccccc1[C@H]1OC(c2ccc(OCCCO)cc2)=N[C@@]1(Cc1ccccc1)C(=O)N1CCCCC1,-0.0044
2,CCCNC(=O)[C@@]1(c2ccc([N+](=O)[O-])cc2)CC(=O)N(C2CCCCC2)[C@@H]1c1ccc(CO)cc1,-0.0133
3,CN1C(=O)C2C=CC(C(O)c3ccccn3)N(N(c3ccccc3)c3ccccc3)C2C1=O (stereo unspecified),0.0276
4,COCCOC(=O)N1C(=O)[C@@]2(c3cc(C#CC4=CCCCC4)ccc31)[C@H](c1ccc(O)cc1)N1[C@H](c3ccccc3)[C@H](c3ccccc3)OC(=O)[C@H]1[C@@H]2C(=O)N1CCN(c2ncccn2)CC1,-0.141
5,C[N+](C)(C)CCCCCCNC(=O)[C@H]1C[C@H]2C(=O)N[C@@H](Cc3ccccc3)C(=O)N2[C@H]1c1ccc(O)cc1,-0.0853
6,O=C1NC(=O)C2C1C=CC(C(O)c1cccc3ccccc13)N2Nc1ccc(Cl)cc1Cl (stereo unspecified),-0.0752
7,COC(=O)[C@@]1(Cc2ccc(F)cc2)[C@H]2c3cc(C(=O)N4CCCC4)n(CCc4ccc(O)c(O)c4)c3C[C@H]2CN1C(=O)c1ccccc1,0.57
8,O=C(CS)NCCCCCCNC(=O)[C@H]1C[C@H]2C(=O)N[C@@H](Cc3ccccc3)C(=O)N2[C@H]1c1ccc(O)cc1,-0.132
9,C#CCN([C@@H](Cc1ccc(O)cc1)C(=O)OC)[C@@H](/C=C/C1CC1)[C@H](O)Cc1ccccc1,-0.0732
10,CCOC(=O)c1ccc(NC(=O)O[C@H]2[C@H](OC(=O)Nc3ccc4c(c3)OCO4)[C@@H](OC(=O)Nc3ccc4c(c3)OCO4)[C@@H](OC)O[C@@H]2CO)cc1,0.0121
11,O=c1n(-c2ccccc2)c(=O)n2n1CC(COc1ccccc1)=C([C@H](O)CCc1ccccc1)[C@@H]2CO,-0.141
12,COc1ccc([Si](C)(C)[C@@H]2[C@@H](CC(=O)N3Cc4ccccc4C[C@H]3CO)O[C@]3(C(=O)N(Cc4cccc(N5C(=O)c6cccc7cccc5c67)c4)c4ccccc43)[C@H]2C)cc1,-0.0111
13,CN(C)C(=O)[C@]1(CCS(=O)(=O)c2ccccc2)N=C(c2ccc(OCCCO)cc2)O[C@@H]1c1ccccc1N=[N+]=[N-],0.15
14,COC(=O)[C@@]1(Cc2ccc(OC)cc2)[C@H]2c3cc(C(=O)N4CCCC4)n(Cc4c(-c5ccccc5)noc4C)c3C[C@H]2CN1C(=O)c1ccccc1,0.336
15,O=C1O[C@H](c2ccccc2)[C@H](c2ccccc2)N2[C@H]1[C@@H](C(=O)O)[C@]1(C(=O)Nc3ccc(C#CC4=CCCCC4)cc31)[C@H]2c1ccc(O)cc1,-0.0899
16,COc1cc2c(cc1OC)CN(C(=O)[C@@H]1[C@H]3C(=O)O[C@H](c4ccccc4)[C@H](c4ccccc4)N3[C@H](c3ccc(OCCO)cc3)[C@@]13C(=O)Nc1ccccc13)CC2,0.0373
17,COC(=O)[C@@]1(Cc2ccccc2)[C@H]2c3cc(C(=O)N(C)C)n(CCN4CNCC4=O)c3C[C@H]2CN1C(=O)c1ccccc1,0.539
18,CN(C)c1ccc(C(O)C2C=CC3C(=O)N(c4ccccc4)C(=O)C3N2Nc2ccc([N+](=O)[O-])cc2)cc1 (stereo unspecified),0.0495

row,SMILES,composite z-score
1,C=C(C)c1cc2c(c(CCCCCC)n1)[Si](C(C)C)(C(C)C)OC2,-0.157
2,O=C1O[C@@H](c2ccccc2)[C@@H](c2ccccc2)N2[C@@H](c3ccc(O)cc3)[C@]3(C(=O)Nc4ccc(C#CC5(O)CCCCCC5)cc43)[C@@H](C(=O)NC[C@H](O)c3ccccc3)[C@H]12,-0.0255
3,COCCCNC(=O)[C@@]1(Cc2ccccc2N=[N+]=[N-])N=C(c2ccc(OCCCO)cc2)O[C@H]1c1ccccc1,0.153
4,O=C1O[C@H](c2ccccc2)[C@H](c2ccccc2)N2[C@H]1[C@@H](C(=O)Nc1nc3ccccc3s1)[C@]1(C(=O)Nc3ccc(C#CCCO)cc31)[C@H]2c1ccc(O)cc1,-0.0074
5,COC(=O)[C@@]1(Cc2ccccc2)[C@H]2c3cc(C(=O)N(C)C)n(CCc4ccc(O)c(OC)c4)c3C[C@H]2CN1C(=O)c1ccccc1,0.356
6,O=C1OCC=C[C@H]2OC34C=CCN(c5ccc(Cl)cc5)C(=O)[C@H]3N(CCO)C(=O)[C@@H]4[C@@H]12 (stereo partly specified),-0.147
7,CC(C)Cc1ccc(CN2CC[C@@H](NC(=O)Nc3ccccc3)C2)cc1,-0.173
8,C=CCC(OC(C)=O)[C@@H]1[C@@H](N(Cc2cc3ccccc3o2)C(=O)c2ccc(-c3ccccc3)cc2)c2cc(OCCCO)ccc2N1C(=O)c1ccc2ccccc2c1 (stereo partly specified),0.0405
9,Cc1ccc(S[C@]2(C(=O)O)CC(=O)N(Cc3ccccc3Cl)[C@@H]2c2ccc(CO)cc2I)cc1,0.234
10,COCCCNC(=O)[C@@]1(Sc2ccc(C)cc2)CC(=O)N(C2CCCCC2)[C@@H]1c1ccc(CO)cc1,0.0019
11,COCC1=C2[C@@H](CCc3ccccc3)OB(O)C[C@@H]2[C@@H]2C(=O)C=CC(=O)[C@@H]2C1,-0.051
12,COc1ccc([Si](C)(C)[C@@H]2[C@@H](CCn3cc([C@H](O)c4ccccc4)nn3)O[C@]3(C(=O)N(Cc4ccc(N5CCC5=O)cc4)c4ccccc43)[C@H]2C)cc1,-0.164
13,CCOc1cc(C(O)C2C=CC3C(=O)N(C)C(=O)C3N2Nc2ccccc2)ccc1O (stereo unspecified),0.0827
14,C=C(C(=O)CC[C@@H](OC(C)=O)c1ccc(CO)o1)C(C)C,-0.08
15,CC(=O)NCCCC[C@@H]1NC(=O)[C@@H]2C[C@H](C(=O)NCCCC[N+](C)(C)C)[C@H](c3ccc(O)cc3)N2C1=O,0.0056
16,CCOC(=O)C1CCCCN1 (stereo unspecified),0.119
17,C=CCOC(=O)[C@H]1[C@@H]2C(=O)O[C@@H](c3ccccc3)[C@@H](c3ccccc3)N2[C@@H](c2ccc(OCCOC(=O)[C@@H]3C[C@@H]4C(=O)N[C@@H](CCCCN(C)C)C(=O)N4[C@@H]3c3ccc(O)cc3)cc2)[C@]12C(=O)Nc1ccccc12,-0.113
18,CCCC[C@@H]1C[C@H]1[C@@H](NC(=O)c1cccs1)c1ccc(C(F)(F)F)cc1,-0.0783
